# Experimental data reported in PubChem BioAssay AID602393 (Broad Institute, 2012).
# Out of some 350,000 compounds screened, about 7,000 (2%) were called active. Rule as the data show it: active = activation above about 40%; inconclusive = no clear call, values can overlap the other calls; inactive = below that. The entries come from a sample that favours actives as a whole.
# Assay: Bmi1 luciferase reporter increase in mESCs, primary screen, esBAF inhibitor project, mouse ES cells, Bmi1 luciferase knock-in, single point (AID 602393);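 also: 0% = median of the plate's neutral control wells and 100% = double that signal; a rise in the Bmi1 reporter signal indicates esBAF inhibition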
# Conditions: 24 h, at 12.5 µM, stronger effect = higher value, 100% = twice the neutral-well signal
row,SMILES,reporter increase
1,Cc1cccc(S(=O)(=O)N[C@H]2CC[C@@H](CCNS(=O)(=O)c3ccccc3F)O[C@H]2CO)c1,-0.839% (inactive)
2,COc1ccc(C(C)(O)c2nc(-c3cc(F)cc(F)c3)cs2)cc1 (stereo not drawn),-4.23% (inactive)
3,C[C@@H]1CN([C@@H](C)CO)S(=O)(=O)c2ccc(/C=C/c3ccccc3)cc2O[C@@H]1CN(C)C(=O)Nc1cc(F)ccc1F,2% (inactive)
4,Cc1nn(Cc2ccc(Cl)c(Cl)c2)c(C)c1NC(=O)c1cc(C2CC2)on1,7.59% (inactive)
5,O=C(C[C@@H]1C=C[C@@H](NS(=O)(=O)c2ccccc2)[C@@H](CO)O1)NCc1ccccc1F,-1.71% (inactive)
6,O=C(Nc1ccc(OCCO)cc1)c1csc([C@H]2C[C@H](O)[C@@H](CO)O2)n1,0.832% (inactive)
7,O=C(Nc1cccc([N+](=O)[O-])c1)Nn1cnnc1,9.77% (inactive)
8,Cc1nn(CC(=O)NCC2CCCO2)c(=O)c2cc3ccccc3n12 (stereo not drawn),-0.752% (inactive)
9,C[C@H](CO)N1C[C@H](C)[C@@H](CN(C)C(=O)Nc2ccc3c(c2)OCO3)OCCCC[C@H](C)Oc2ccc(NC(=O)Nc3ccc4c(c3)OCO4)cc2C1=O,45% (active)
10,C[C@@H]1CN([C@@H](C)CO)C(=O)Cc2cc(NC(=O)Nc3cccc4ccccc34)ccc2O[C@@H]1CN(C)CC1CCCCC1,-7.15% (inactive)
11,C[C@H](CO)N1C[C@H](C)[C@@H](CN(C)C)Oc2cc(C#Cc3ccccc3)ccc2S1(=O)=O,-3.93% (inactive)
12,C[C@@H]1CCCCO[C@H](CN(C)Cc2ccc(Cl)c(Cl)c2)[C@H](C)CN([C@@H](C)CO)C(=O)c2cc(NC(=O)C3CCCCC3)ccc2O1,1.62% (inactive)
13,CC(=O)Nc1cccc(-c2cnc3ccccc3n2)c1,72.3% (active)
14,CN1CCN(C(=O)C[C@@H]2CC[C@@H]3[C@H](COC[C@@H](O)CN3Cc3cccc(F)c3)O2)CC1,0.727% (inactive)
15,CCc1ccc(/C=C2\SC(N3CCOCC3)=NC2=O)cc1,6.21% (inactive)
16,CCCc1nc(-c2cc3cc(C)ccc3[nH]c2=O)no1,-1.25% (inactive)
17,COc1cccc(CNC(=O)C[C@@H]2CC[C@@H]3[C@H](COc4ccc(NC(C)=O)cc4C(=O)N3C)O2)c1,-1.5% (inactive)
18,CCCNC(=O)C[C@H]1C[C@@H]2c3cc(NC(=O)C4CCOCC4)ccc3O[C@@H]2[C@H](CO)O1,-3.13% (inactive)
19,COc1ccc(OCc2ccc(-c3nc4ccccc4c(=O)n3N)o2)cc1,54.8% (active)
20,CCC(=O)N(C)C[C@@H]1Oc2cc(C#CC(C)(C)O)ccc2S(=O)(=O)N([C@@H](C)CO)C[C@@H]1C,1.13% (inactive)
21,Cc1ccc(C(=O)Nc2ccc3c(c2)OCCO3)cc1S(=O)(=O)N1CCOCC1,70.5% (active)
22,Cn1c(COc2ccc(Cl)cc2)nc2ccccc2c1=O,12.6% (inactive)
23,O=C(C[C@@H]1CC[C@H]2[C@@H](COC[C@H](O)CN2C(=O)Nc2ccccc2)O1)NCc1ccccc1F,4.71% (inactive)
24,C[C@@H]1CN([C@@H](C)CO)C(=O)c2cccc(NC(=O)Nc3ccc(C(F)(F)F)cc3)c2O[C@@H]1CN(C)S(=O)(=O)c1cccs1,0.762% (inactive)

row,SMILES,reporter increase
1,CCC(=O)N(C)C[C@H]1Oc2ncc(-c3ccccc3OC)cc2C(=O)N([C@H](C)CO)C[C@H]1C,2.4% (inactive)
2,Fc1ccccc1-c1cc2cc3c(cc2cn1)OCO3,16.5% (inactive)
3,O=C(NCCCc1ccccc1)c1cc(COc2c(F)cccc2F)on1,17.5% (inactive)
4,O=C(NC1CCCCCC1)C1CCN(C(=O)c2ccc(Cl)cc2)CC1,1.61% (inactive)
5,CCCOC(=O)C1=C(C)NC2=C(C(=O)C(C(=O)OC)C(C)C2)C1c1ccc(N(C)C)cc1 (stereo not drawn),8.57% (inactive)
6,c1ccc(CCN2CN=C(Nc3nc4ccccc4o3)NC2)cc1,45.9% (active)
7,C/C=C/c1ccc([C@H]2[C@@H](CO)N(C(=O)CC)[C@H]2CN(C)C(=O)C2CC2)cc1,5.87% (inactive)
8,COc1ccc(C(=O)Nc2cc(C)c(NC(=O)c3ccccc3OC)cn2)cc1,34.2% (inactive)
9,CC(C)NC(=O)N(C)C[C@H]1Oc2ccc(NC(=O)CCC(F)(F)F)cc2CC(=O)N([C@@H](C)CO)C[C@@H]1C,-3.69% (inactive)
10,O=C(N[C@H]1CC[C@@H](CCNC(=O)C2CCC2)O[C@@H]1CO)c1ccncc1,-1.2% (inactive)
11,CCn1c(Cc2ccccc2)nnc1SCc1nc2ccccc2c(=O)[nH]1,-5.17% (inactive)
12,COC(=O)c1cc(OC)c(OC)cc1NC(=O)CSc1ccc(C)cc1,-15.9% (inactive)
13,Cc1noc(C)c1S(=O)(=O)Nc1ccc2c(c1)C(=O)N([C@H](C)CO)C[C@H](C)[C@H](CN(C)S(=O)(=O)c1cn(C)cn1)OCCCC[C@@H](C)O2,-2.07% (inactive)
14,O=S(=O)(c1ccc(Cl)cc1)c1nc(-c2ccco2)oc1N1CCCCC1,-5.66% (inactive)
15,CCCNC(=O)N(C)C[C@H]1Oc2cc(C#C[C@@H](C)O)ccc2S(=O)(=O)N([C@H](C)CO)C[C@H]1C,-0.613% (inactive)
16,FC(F)(F)c1ccnc(Oc2ccc(C3=NCCS3)cc2)c1,45.6% (active)
17,CCCNC(=O)N1[C@H](CO)[C@H]2c3ccccc3N(C(=O)Nc3cccc(Cl)c3)C[C@H]21,-0.3% (inactive)
18,CN1CCN(C(=O)C[C@@H]2CC[C@@H]3[C@H](COC[C@H](O)CN3CC3CCOCC3)O2)CC1,3.66% (inactive)
19,COc1cc(C(O)c2nc(-c3cccc(C(=O)O)c3)cs2)ccc1F (stereo not drawn),4.68% (inactive)
20,CCOC(=O)CN1C(=O)C(=O)c2cc(C)ccc21,-5.46% (inactive)
21,CCCC(=O)N1c2ccc(-c3csc(N)n3)cc2CC1C (stereo not drawn),41.3% (active)
22,CCOC(=O)c1ccccc1CN1C(=O)c2ccccc2S1(=O)=O,0.163% (inactive)
23,C[C@@H]1CCCCO[C@H](CN(C)Cc2ccc(C(F)(F)F)cc2)[C@H](C)CN([C@@H](C)CO)C(=O)c2cc(N(C)C)ccc2O1,0.085% (inactive)
24,CC(C)C(=O)Nc1ccc2c(c1)oc1ccccc12,60.1% (active)
